# Rows were chosen to be rich in hits. Some 21% of all compounds tested hit in one or more screens of this group.
# IL-1B inflam inh: qHTS for Inhibitors of Inflammasome Signaling: IL-1-beta AlphaLISA Primary Screen; THP-1 LPS/ATP IL-1B secretion, AlphaLISA, 16 h; active compounds read low; activity change, % at 57.5 µM; AID 743279, 2014; 360,000 compounds, 4.7% hits; in the data active = activity change below about -50%; inconclusive = mostly about -30% to -49%; note: % is set by controls: 0 for no effect and ±100 for the full control effect
#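 Secreted IL-1B measured by AlphaLISA bead assay after 16 h compound exposure of THP-1 cells; compounds (final up to 57.5 uM) added 1 h before LPS (250 ng/mL) and ATP (1.25 mM) stimulation; lower signal means less secretion.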
# ClpP mod: qHTS Assay for Activators of ClpP; ATP-dependent Clp protease proteolytic subunit (Bacillus subtilis (strain 168)), P80244; purified B. subtilis ClpP, FRET peptide cleavage, 20 min; Potency, µM (doses to about 57.5 µM), inactives show at the highest dose activity change, negative = active; 340,000 compounds, 1.9% hits; AID 651965, 2013; active = well fitted falling curve with a large enough effect; inconclusive = small, poorly fitted or top-dose-only effect; inactive = no such curve, though single readings can be large or run the other way; note: potency is the fitted concentration of half-maximal effect; the source files actives as falling curves though it sought activators and does not explain the sign; nearly all actives have a fitted effect of over 65% in size
# Target sequence (P80244 whole entry, looked up): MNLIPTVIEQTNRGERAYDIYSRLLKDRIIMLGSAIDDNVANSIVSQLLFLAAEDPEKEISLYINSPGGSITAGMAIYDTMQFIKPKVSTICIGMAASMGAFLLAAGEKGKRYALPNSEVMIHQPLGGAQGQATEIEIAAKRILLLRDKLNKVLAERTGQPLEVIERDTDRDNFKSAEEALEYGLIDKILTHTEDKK
#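 Purified B. subtilis ClpP, 10 microg/mL final in Tris/HCl pH8 with KCl, BSA, glycerol and Tween-20, cleaved an Abz/nitrotyrosine-quenched decapeptide. Fluorescence (ex 320, em 430) was read at 0 and 20 min at room temperature. Delta was normalized to 5.8 microM ADEP and DMSO/no-enzyme controls.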
# D3 ag: qHTS of D3 Dopamine Receptor Agonist: qHTS. D(3) dopamine receptor (Homo sapiens), P35462. D3R DiscoveRx beta-arrestin cells, luminescence, 90 min. max activation, %. 410,000 compounds, 0.58% hits; in the data active = max activation above about 30%; note: 0% is about no effect
#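 Agonist-mode cell screen: cells plated at 1500/well and incubated overnight at 37 °C, then exposed to library compounds for 90 min at 37 °C. Detection reagent was added for 30–60 min at room temperature, and luminescence was read.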
# DT40 TDP1 CPT: qHTS for Inhibitors of human tyrosyl-DNA phosphodiesterase 1 (TDP1): qHTS in cells in presence of CPT. chicken DT40 Tdp1-/-;hTDP1 cells + 20 nM CPT, ATP luminescence, 48 h. Potency, µM (highest dose often 46.2 µM), inactives show top-dose activity change, negative = growth inhibition, most hits filed as inhibitors. 420,000 compounds, 12% hits; note: potency is the fitted concentration of half-maximal effect; % is set by controls: 0 for no effect and ±100 for the full control effect; nearly all actives have a fitted effect of over 55% in size
#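 Chicken DT40 Tdp1-/- cells complemented with human TDP1, 400 cells/well, exposed to compounds plus 20 nM camptothecin for at least 48 h at 37 C; viability read as ATP content by CellTiter-Glo luminescence.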
# D3 antag: qHTS of D3 Dopamine Receptor Antagonist: qHTS. D(3) dopamine receptor (Homo sapiens), P35462. D3R cells, DiscoveRx beta-arrestin luminescence, antagonist mode; active compounds read low. max response, negative = inhibition, %. 360,000 compounds, 2.5% hits. AID 652054, 2013; in the data active = max response below about -50%; inconclusive = no clear call, values can overlap the other calls; note: % is set by controls: 0 for no effect and ±100 for the full control effect
#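 Cells plated overnight at 1500 cells/well, then exposed to library compounds with dopamine controls for 90 minutes at 37 degrees C. DiscoveRx reagent added for 30–60 minutes at room temperature; luminescence read, quantitative HTS format.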
# DT40 TDP1 no CPT: qHTS for Inhibitors of human tyrosyl-DNA phosphodiesterase 1 (TDP1): qHTS in cells in absence of CPT. DT40 Tdp1-/- hTDP1 cells, no CPT, ATP luminescence, 48 h. Potency, µM (titrated, usually from 46.2 µM), inactives show at the top dose activity change, negative = growth inhibition, hits mostly inhibitors. 420,000 compounds, 15% hits; note: potency is the fitted concentration of half-maximal effect; % is set by controls: 0 for no effect and ±100 for the full control effect; nearly all actives have a fitted effect of over 55% in size
#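 Growth of hTDP1-complemented DT40 Tdp1-knockout cells is measured by ATP luminescence after at least 48 hr compound exposure at 37 °C, with DMSO substituting for the 20 nM CPT used in the parallel screen.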
# Active calls of the source: *; ? = inconclusive; . = not tested or not shown; ! = repeats disagree; [ ] = dose if it differs, or a comment. Unless noted, calls come from the whole dose curve; as a rule, active = well fitted inhibition curve with a large enough effect; inconclusive = small, poorly fitted or top-dose-only effect; inactive = flat fitted curve, though single readings scatter.
SMILES,IL-1B inflam inh,ClpP mod,D3 ag,DT40 TDP1 CPT,D3 antag,DT40 TDP1 no CPT
C[C@@]12CCC3[C@@](CCC4[C@@]3(C)CCC[C@@]4(C)C(=O)N3CCOCC3)(CC1=O)C2 (some centres not stated),26,-3%,31*,-12%,5,?
COc1cccc(NC(=O)C2CCC(CNS(=O)(=O)c3ccc4c(c3)CC(C)N4C(C)=O)CC2)c1 (configuration not stated),24,-4%,5,23µM*,-8,18µM*
Cc1ccc(NC(=O)Cn2cc(C(F)(F)F)cc(Cl)c2=O)cc1S(=O)(=O)N1CCCCC1,0,-1%,5,?,3,?
CN(c1ccc([N+](=O)[O-])cc1/C=N/NC(=O)COc1ccccc1)C1CCCCC1,-3,1%,-21,?,0,16µM*
COc1ccccc1NC(=O)c1cc2cc(Br)ccc2oc1=N,-15,-1%,-5,?,-13,?
CC1CCc2c(sc(NC(=O)c3cc4nc(-c5ccc(Cl)cc5)cc(C(F)(F)F)n4n3)c2C#N)C1 (configuration not stated),.,1%,9,-19%,.,-29%
Cc1cc(NC(=O)c2oc3c(c2C)-c2[nH]ncc2CC3)ccc1Br,.,?,-24,?,.,18µM*
O=C(NCCc1ccccc1)/C(=C\c1cccc([N+](=O)[O-])c1)NC(=O)c1ccco1,3,1%,10,?,4,?
CCN1CCN(c2cc3c(cc2F)c(=O)c(S(=O)(=O)c2cc(C)cc(C)c2)cn3CC)CC1,.,4%,-16,?,.,?
Cc1ccc(C)c(OCC(=O)OCC(=O)Nc2c(C)nn(-c3ccccc3)c2C)c1,12,2%,0,-9%,26,2%
CC(C)NC(=O)c1cnc2sc(N3CCCCCC3)nn2c1=O,.,16µM*,8,-4%,.,-20%
CC1CC1c1ccc(/C=C(\C#N)C(=O)Nc2ccccc2Cl)o1 (configuration not stated),-17,0%,1,-21%,14,?
CC(C)C(C)(C)C(C)(C)C(C)(C)S,.,.,8,11%[92.5 µM],.,6%[92.5 µM]
Cc1cc(C(=O)NNC(=O)Cc2ccc(Cl)c(Cl)c2)c(C)o1,-5,-1%,9,-17%,-1,-6%
Cc1c(C(=O)NCc2ccc(Cl)c(Cl)c2)sc(=O)n1Cc1ccc(S(C)(=O)=O)cc1,?,-3%,1,?,60,18µM*
CCc1ccc(NC(=O)Cn2c(=O)n(CCCCC(=O)NCCc3ccc(Cl)cc3)c(=O)c3ccccc32)cc1,.,-1%,-1,?,.,?
CCOC(=O)[C@H]1[C@H]2COc3ccc(Br)cc3[C@@H]2N2C(=O)N(c3ccccc3)C(=O)[C@@]12C,23,0%,-6,18µM*,10,-28%
COc1ccc2[nH]c(=O)c(CN(CCc3ccccc3)C(C)=O)cc2c1,-11,28µM*,-5,-26%,14,-16%
COc1ccc(/C=C/c2nc(C#N)c(N3CCN(c4ccccc4)CC3)o2)cc1OC,.,-24%,-1,-12%,.,-12%
CCN(CC)c1ccc2cc(C(N)=O)c(=O)oc2c1,12,-12%,-1,-16%,-3,-29%
Cc1ccccc1-n1ncc2c(SCC(=O)N3c4ccccc4CC3C)ncnc21 (configuration not stated),-92*,-2%,-5,29µM*,-22,20µM*
COc1cccc(NC(=O)[C@H](C)NC(=O)N2CCn3c2nc2ccccc23)c1,13,0%,2,-14%,0,5%
